Results published in PubChem BioAssay AID720518 (National Center for Advancing Translational Sciences (NCATS), 2013).
Records with an inconclusive call do not appear. The source made the active and inactive calls. Calls come from the whole dose curve.

Assay: qHTS for Inhibitors of Cell Surface uPA Generation: Wild-type Protective Antigen (WT-PrAg) Counterscreen for Cherry-picked Compounds; for activity (protection): 0% is about no effect
Settings: cells, WT protective antigen toxicity counterscreen; series mostly up to 115 µM; activity (protection): at the top concentration
Potency is the fitted concentration of half-maximal effect.

| Structure (SMILES) | activity (protection) | Potency |
| --- | --- | --- |
| COCCn1c(SCC(=O)Nc2ccc(F)cc2)nc2ccccc2c1=O | 4.62% (inactive) |  |
| Cc1cc(C)cc(S(=O)(=O)c2cn(C)c3cc(N4CCN(C)CC4)c(F)cc3c2=O)c1 | -0.207% (inactive) |  |
| CCOc1ccccc1N(CC(=O)Nc1ccc(OC)cc1)S(=O)(=O)c1ccccc1 | 0.0168% (inactive) |  |
| O=C(NC(=O)c1ccccc1)Nc1cccc(S(=O)(=O)N2CCCCC2)c1 | -0.591% (inactive) |  |
| CCCCn1c(=NC(=O)c2ccco2)c(C(=O)OCC)cc2c(=O)n3cccc(C)c3nc21 | 0.971% (inactive) |  |
| O=C(CN1CCN(Cc2ccc(Cl)cc2)C1=O)NCc1cccs1 | -0.806% (inactive) |  |
| CCOCCCn1c(SCC(=O)Nc2cc(OC)ccc2OC)nc2ccccc2c1=O | -2.4% (inactive) |  |
| Cc1ccc2nc(Nc3ccc(Cl)cc3)c3nncn3c2c1 | 1.05% (inactive) |  |
| O=C(CSc1ccc(Cl)cc1)N1CCCC1 | -1.93% (inactive) |  |
| O=C(COc1ncnc2sccc12)Nc1cccc(S(=O)(=O)N2CCCC2)c1 | -0.649% (inactive) |  |
| c1ccc(C2[C@H]3CN(Cc4cccnc4)[C@H](c4ccccc4)C34CC2(c2ccccc2)C4)cc1 (stereo not given in full) | 2.02% (inactive) |  |
| O=C(Nc1c(C(=O)O)oc2ccc(Br)cc12)c1ccccc1 | -2.48% (inactive) |  |
| COc1ccc(C[C@@H]2OC3(C=CC(=O)C=C3)O[C@H]2Cc2ccc(OC)cc2)cc1 | -2.08% (inactive) |  |
| CCOC(=O)c1c(NC(=O)CC2SC(N)=NC2=O)sc2c1CCC(C)C2 (stereo not given) | -1.85% (inactive) |  |
| Cc1cccc(NC(=O)c2cc3c(=O)n4ccccc4nc3s2)c1 | 0.263% (inactive) |  |
| CCOc1ccc(C(=O)NCC(=O)N2CCN(C/C=C/c3ccccc3)CC2)cc1OCC | -0.61% (inactive) |  |
| CCOC(=O)c1ccccc1N=Cc1c(O)c2ccccc2oc1=O | -1.45% (inactive) |  |
| COC(=O)CNC(=O)COC(=O)/C=C/c1ccccc1[N+](=O)[O-] | -1.21% (inactive) |  |
| O=C(Nc1cccc(-c2nn[nH]n2)c1)c1ccc(Cl)s1 | -1.91% (inactive) |  |
| Cc1cc(C)cc(NC(=O)C(OC(=O)c2ccc(O)cc2)c2ccccc2)c1 (stereo not given) | -1.09% (inactive) |  |

| Structure (SMILES) | activity (protection) | Potency |
| --- | --- | --- |
| CC(=O)NCCc1cnc[nH]1 | -0.521% (inactive) |  |
| Cc1nc2ccc(Br)cn2c1C(=O)N/N=C\c1ccccc1Cl | 1.22% (inactive) |  |
| Cc1nn(CC(=O)OCC(=O)NC(C)c2ccccc2)c(C)c1[N+](=O)[O-] (stereo not given) | -0.966% (inactive) |  |
| Cc1noc(C)c1COc1ccc(C(=O)N2CCN(S(=O)(=O)c3ccc(Cl)cc3)CC2)cc1 | 3.98% (inactive) |  |
| CCOc1cc(C(=O)OCC(=O)c2cc(C)n(CC3CCCO3)c2C)ccc1OCC(=O)N1CCOCC1 (stereo not given) | -1.31% (inactive) |  |
| Cc1c(NC(=O)C(C)OC(=O)CCC2CCCC2)c(=O)n(-c2ccccc2)n1C (stereo not given) | 0.713% (inactive) |  |
| CC(=O)c1ccc(NC(=O)Nc2ccc(Br)cc2C)cc1 | 1.01% (inactive) |  |
| COc1ccc(Cc2nnc(Nc3ccc(C)cc3)o2)cc1OC | -0.388% (inactive) |  |
| CCOc1ccc(NS(=O)(=O)c2ccc(C(=O)N3CCC3)cc2)cc1 | -0.678% (inactive) |  |
| CC(C)CN(C(=O)CN1CCC(C)CC1)c1c(N)n(CC(C)C)c(=O)[nH]c1=O | 0.779% (inactive) |  |
| CC(=O)Nc1ccc(OS(=O)(=O)c2c(C)cc(C)cc2C)cc1 | -2.07% (inactive) |  |
| CC(C)C1Oc2ccccc2N(CC(=O)NC2CCCCC2)C1=O (stereo not given) |  | 36.9 µM (active) |
| O=C(COC(=O)c1cc([N+](=O)[O-])ccc1NCCO)NCc1cccs1 | -0.253% (inactive) |  |
| COc1ccc(-c2cc3nc(-c4ccccc4)cc(N4CCCC(O)C4)n3n2)cc1 (stereo not given) | 2.16% (inactive) |  |
| O=C(Nc1ccc(NC(=O)c2ccco2)c(Cl)c1)c1ccccc1 | 0.145% (inactive) |  |
| COc1ccccc1NC(=O)Cn1ncc2c1-c1ccccc1OC2 | -0.171% (inactive) |  |
| Cc1cc(C)c(S(=O)(=O)N2CCCOC2CNC(=O)C(=O)NCc2cccs2)c(C)c1 (stereo not given) | -0.312% (inactive) |  |
| CC1CCN(C2=C(NS(=O)(=O)c3ccc(Br)cc3)C(=O)c3ccccc3C2=O)CC1 | -2.21% (inactive) |  |
| COc1cc(/C=C(/C#N)C(=O)Nc2ccccc2)ccc1OCc1ccc(C(=O)O)cc1 | 0.55% (inactive) |  |
| COc1ccc(OC)c(S(=O)(=O)N2CCC(NC(=O)c3ccccc3)CC2)c1 | 0.873% (inactive) |  |
